# Measurements: PubChem BioAssay (NCATS)
# Inconclusive results are not listed. Where a call stands in place of a potency, no number is given. Active and inactive are the calls of the source. Calls come from the whole dose curve; as a rule, active = well fitted curve in the direction sought with a large enough effect; inconclusive = small, poorly fitted or top-dose-only effect, or another doubt; inactive = no such curve, though single readings can be large; an effect the other way counts as inactive or inconclusive.
# What was measured:
# [1] = MultiTox-Fluor Cytotoxicity Assay - LYMP1-002 - Dead Cells (AID 960); details: LYMP1-002 lymphoblastoid cells, dead-cell protease fluorescence; series mostly up to 46.1 µM; note: nearly all actives have a fitted effect of over 60% in size; note: potency is the fitted concentration of half-maximal effect
# Summary of the method: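 LYMP1-002 cells 2500/well; 5 hr 37 C pre-incubation; compound 16 hr 37 C; MultiTox-Fluor reagent 60 min RT; dead-cell fluor Ex/Em 485/520. Norm. to DMSO (0%) vs 15 uM tetraoctylammonium bromide (100%); Hill AC50.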
# [2] = MultiTox-Fluor Cytotoxicity Assay - LYMP1-003 - Dead Cells (AID 961); details: LYMP1-003 lymphoblastoid cells, dead-cell protease fluorescence; series mostly up to 92.2 µM;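 note: cells exposed to compound for 16 h at 37 °C; nearly all actives have a fitted effect of over 70% in size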
# Summary of the method: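 Acute toxicity is scored as increased dead-cell protease activity in human lymphoblastoid LYMP1-003 cells after 16 h compound exposure in complete culture medium. Activity is normalized to DMSO basal and 15 uM tetraoctylammonium bromide as full response.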
# [3] = MultiTox-Fluor Cytotoxicity Assay - LYMP1-003 - Live Cells (AID 962); details: LYMP1-003 lymphoblastoid cells, MultiTox-Fluor live-cell protease fluorescence; series mostly up to 92.2 µM;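 note: cells exposed to compound for 16 hours at 37 °C; cytotoxic hits lower the live-cell protease signal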
# Summary of the method: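 qHTS, 1536-well; 2500 cells/well LYMP1-003; 5 hr 37 C settle; cpd 16 hr 37 C; MultiTox-Fluor reagent 60 min RT; live-cell protease fluor. 405/510; Hill-fit AC50; tetraoctylammonium bromide pos. ctrl.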
# [4] = Cell Viability - LYMP1-003 - Assay at 24 hr (AID 963); details: LYMP1-003 lymphoblastoid cell viability; series mostly up to 92.2 µM
# Summary of the method: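 Cells seeded at 2500/well, 5 hr at 37 C; compounds added; 24 hr at 37 C; CellTiter-Glo added, 30 min room temperature; luminescence read. Decrease in ATP taken as cytotoxicity, AC50 from Hill modelling.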
# [5] = Cell Viability - LYMP1-003 - Assay at 40 hr (AID 964); details: LYMP1-003 lymphoblastoid viability; series mostly up to 92.2 µM; note: nearly all actives have a fitted effect of over 60% in size; note: potency is the fitted concentration of half-maximal effect
# Summary of the method: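 Cells were seeded at 2500 per well and incubated 5 hr at 37 C. Compounds were added across a concentration series and left 40 hr at 37 C. CellTiter-Glo was added for 30 min at room temperature before luminescence reading.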
# [6] = Cell Viability - LYMP2-003 (AID 965); details: LYMP2-003 lymphoblastoid cell viability; series mostly up to 92.2 µM;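 note: cells exposed to compounds for 24 h before reading; nearly all actives have a fitted effect of over 50% in size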
# Summary of the method: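 Human lymphoblastoid LYMP2-003 cells, 2500/well, exposed to compounds for 24 h at 37 C in complete medium. Viability read as intracellular ATP by CellTiter-Glo luminescence; AC50 from Hill-equation fits of qHTS concentration-response data.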
# [7] = Cell Viability - LYMP2-004 (AID 966); details: LYMP2-004 lymphoblastoid cell viability, qHTS; series mostly up to 92.2 µM; note: nearly all actives have a fitted effect of over 65% in size
# Summary of the method: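 Cells seeded 2500/well, rested 5 hr at 37 C, dosed across a concentration series, incubated 24 hr at 37 C, then CellTiter-Glo added for 30 min at room temperature and luminescence read. Hill fitting gave AC50.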
# [8] = Cell Viability - LYMP2-005 (AID 967); details: LYMP2-005 lymphoblastoid cell viability; series mostly up to 92.2 µM
# Summary of the method: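 Human lymphoblastoid LYMP2-005 cells, 2,500 per well in complete medium, rested 5 h at 37C then compound-treated 24 h at 37C. Intracellular ATP read by CellTiter-Glo luminescence after 30 min at room temperature; AC50 from Hill-equation fits of concentration-response data.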
# [9] = Cell Viability - LYMP2-009 (AID 968); details: LYMP2-009 lymphoblastoid cell viability; series mostly up to 92.2 µM; note: nearly all actives have a fitted effect of over 55% in size
# [10] = Cell Viability - LYMP2-011 (AID 969); details: LYMP2-011 lymphoblastoid cells viability; series mostly up to 92.2 µM; note: nearly all actives have a fitted effect of over 60% in size
# Summary of the method: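 2500 cells/well, 5 hr 37 C; compound added, 24 hr 37 C; CellTiter-Glo 30 min RT; luminescence. qHTS concentration-response, Hill-equation AC50. Tetraoctylammonium bromide positive control.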
SMILES,Potency [1],outcome [2],outcome [3],outcome [4],Potency [5],outcome [6],outcome [7],outcome [8],outcome [9],outcome [10]
COc1ccc2c(c1)c(CC(=O)O)c(C)n2C(=O)c1ccc(Cl)cc1,inactive,inactive,inactive,inactive,inactive,inactive,inactive,inactive,inactive,inactive
Nc1c2c(nc3ccccc13)CCCC2,inactive,inactive,inactive,inactive,inactive,inactive,inactive,inactive,inactive,inactive
O=c1c(-c2ccc(O)cc2)coc2cc(O)cc(O)c12,inactive,inactive,inactive,inactive,inactive,inactive,inactive,inactive,inactive,inactive
Cc1ccc(-c2cc(C(F)(F)F)nn2-c2ccc(S(N)(=O)=O)cc2)cc1,,inactive,inactive,inactive,inactive,inactive,inactive,inactive,inactive,inactive
CC(C)NCC(O)c1ccc(O)c(O)c1 (stereo unspecified),inactive,inactive,inactive,inactive,,inactive,inactive,inactive,inactive,inactive
NCCS(=O)(=O)O,inactive,inactive,inactive,inactive,inactive,inactive,inactive,inactive,inactive,inactive
N[C@@H](Cc1c[nH]c2ccc(O)cc12)C(=O)O,inactive,inactive,inactive,inactive,inactive,inactive,inactive,inactive,inactive,inactive
COc1ccc2[nH]cc(CCNC(C)=O)c2c1,inactive,inactive,inactive,inactive,inactive,inactive,inactive,inactive,inactive,inactive
Cc1cn([C@H]2C=C[C@@H](CO)O2)c(=O)[nH]c1=O,inactive,inactive,inactive,inactive,inactive,inactive,inactive,inactive,inactive,inactive
COc1ccc(CCN(C)CCCC(C#N)(c2ccc(OC)c(OC)c2)C(C)C)cc1OC (stereo unspecified),inactive,inactive,inactive,inactive,inactive,,,,,
CC(COc1ccccc1)N(CCCl)Cc1ccccc1 (stereo unspecified),inactive,inactive,inactive,inactive,inactive,inactive,inactive,inactive,,
COc1cc2c(c(OC)c1OC)-c1ccc(OC)c(=O)cc1[C@@H](NC(C)=O)CC2,0.0501 µM (active),,,,0.02 µM (active),,inactive,,,
Clc1ccc(C(c2ccccc2Cl)C(Cl)Cl)cc1 (stereo unspecified),inactive,inactive,inactive,inactive,inactive,inactive,inactive,inactive,inactive,inactive
CC(C)C(=O)Nc1ccc([N+](=O)[O-])c(C(F)(F)F)c1,,inactive,inactive,inactive,inactive,inactive,inactive,inactive,inactive,inactive
O=c1[nH]cc(F)c(=O)[nH]1,inactive,inactive,inactive,inactive,,inactive,inactive,inactive,inactive,inactive
NS(=O)(=O)c1cc2c(cc1Cl)NCNS2(=O)=O,,inactive,inactive,inactive,inactive,inactive,inactive,inactive,inactive,inactive
Cn1c(=O)c2[nH]cnc2n(C)c1=O,inactive,inactive,inactive,inactive,inactive,inactive,inactive,inactive,inactive,inactive
CCC1(c2ccccc2)C(=O)NCNC1=O,inactive,inactive,inactive,inactive,inactive,inactive,inactive,inactive,inactive,inactive
Cc1cn([C@H]2C[C@H](N=[N+]=[N-])[C@@H](CO)O2)c(=O)[nH]c1=O,inactive,inactive,inactive,inactive,inactive,inactive,inactive,inactive,inactive,inactive
Cn1c(=O)c2c(ncn2C)n(C)c1=O,inactive,inactive,inactive,inactive,inactive,inactive,inactive,inactive,inactive,inactive
Nc1ccn([C@H]2CC[C@@H](CO)O2)c(=O)n1,inactive,inactive,inactive,inactive,inactive,inactive,inactive,inactive,inactive,inactive
